The list is not random: actives were taken first. Their share in the collection is about 3.1%.
S16 viability: Cell viability qHTS assay in S16 Pmp22-F2sN cells; 0.48% of 43,000 active; Potency, µM (doses to about 57.5 µM), inactives show top-dose activity change, negative = cytotoxicity, actives largely listed as cytotoxic; S16 Pmp22-F2sN Schwann cells viability, CellTiter-Glo, 24 h; also: nearly all actives have a fitted effect of over 65% in size
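Seed 500-1,000 S16 Pmp22-F2sN cells per well in phenol-red-free DMEM with 10% heat-inactivated FBS; pin-add 23 nL compound; incubate 24 h at 37C; add CellTiter-Glo, wait 15 min protected from light; read luminescence.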
p53null 32C tox: qHTS Screen for Compounds that Selectively Target Cancer Cells with p53 Mutations: Cytotoxicity of p53 Null Cells at the Permissive Temperature; H1299-neo p53 null cells, ATP luminescence, 24 h, 32C; Potency, µM (titrated, usually from 46.1 µM), without a hit: at the top dose activity change, negative = cytotoxicity, actives largely listed as cytotoxic; 0.62% of 55,000 active;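 also: 0% = DMSO only and -100% = full killing by 100 µM tamoxifen; nearly all actives have a fitted effect of over 55% in size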
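Luminescent ATP readout gave cell viability of p53-null H1299-neo cells after a 24 h compound exposure at the permissive 32C. Titrations ran up to 46 uM, and AC50s were fitted with the standard Hill equation.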
p53null 39C tox: qHTS Screen for Compounds that Selectively Target Cancer Cells with p53 Mutations: Cytotoxicity of p53 Null Cells at the Nonpermissive Temperature; H1299 p53-null (neo) cells, 39C, ATPlite viability, 24 h; Potency, µM (doses to about 46.1 µM), without a hit: at the top dose activity, negative = cell killing, actives largely listed as cytotoxic; 0.97% of 55,000 active; AID 904, 2007;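 also: 0% = DMSO only and -100% = full killing by 100 µM tamoxifen; nearly all actives have a fitted effect of over 50% in size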
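ATP-luminescence viability readout (ATPlite, 20 min RT) after 24 hr compound treatment at 39C of H1299-neo or H1299-p53A138V cells; titration up to 46 uM; normalized to DMSO and 100 uM tamoxifen; Hill-fit AC50.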
pS6 MEF inh: Acumen qHTS Assay for Inhibitors of the mTORC1 Signaling Pathway in MEF (Tsc2-/-, p53-/-) Cells: Sytravon | Tsc2-/- p53-/- MEF, phospho-rpS6 immunofluorescence/PI, 24 h | Potency, µM (highest dose often 38.3 µM), for the others: top-dose activity change, negative = inhibition, hits mostly inhibitors | 0.78% of 44,000 active | AID 493208, 2011;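 also: plate controls were DMSO for no effect and rapamycin for full effect; nearly all actives have a fitted effect of over 50% in size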
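Read-out: phospho-S6 Alexa-488 intensity over PI intensity per well, scored as % active cells using thresholds from rapamycin (7.5 nM) and DMSO controls. Tsc2-/-, p53-/- MEFs exposed to compound for 24 h; PI cell count recorded as viability.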
PMP22 txn: Cell-based coincidence reporter assay to measure PMP22 gene transcription in S16 Pmp22-F2sN cells - Primary screen | S16 Pmp22-F2sN Schwann cells (luciferase reporters placed in the Pmp22 gene), FLuc/NLuc coincidence luminescence, 24 h | Potency, µM (titrated, usually from 57.5 µM), without a hit: at the highest dose activity change, negative = inhibition, hits mostly inhibitors | 2% of 43,000 active; active = clear falling dose curves in both reporters; inconclusive = both reporters move, but less clearly or upward; inactive = either reporter flat; the % is the NLuc reporter signal
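Reporter cells (S16 Pmp22-F2sN, 500–1,000 per well) exposed to compounds for 24 h, 37C, 5% CO2; lysis with FLuc read after 10 min, then Stop&Glo and NLuc read after 10 min.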
SKOV3 invasion: Primary qHTS assay for Inhibitors of ovarian cancer metastasis using an organotypic tumor microenvironment (TME) model. Potency, µM (top dose mostly 45.8 µM), inactives show at the highest dose activity change, negative = inhibition, hits mostly inhibitors. AID 1963576, 2024. 0.1% of 46,000 active. SKOV3ip1-GFP adhesion/invasion on 3D omental model, fluorescence;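 also: plate controls were DMSO wells for no effect and tomatine positive control wells for full effect; nearly all actives have a fitted effect of over 65% in size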
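A 3D layer of primary human omental fibroblasts, mesothelial cells, fibronectin and collagen I, grown 48 hr, received SKOV3ip1-GFP cells in serum-free medium plus compounds at 0.36-46 umol/L. After 2 hr RT and 16 hr 37 C, fixed adherent GFP cells were counted; normalized to DMSO and tomatine.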
Numbers without * were called inactive; i = inactive; ? = inconclusive; / = not tested or not shown; [ ] = another dose, or the depositor's remark. Unless noted, calls follow the shape of the dose curve; as a rule, active = well fitted curve in the direction sought with a large enough effect; inconclusive = small, poorly fitted or top-dose-only effect, or another doubt; inactive = no such curve, though single readings can be large; an effect the other way counts as inactive or inconclusive. Unless noted, % is scaled to controls: 0 for no effect and ±100 for the full control effect; potency is read from the fitted curve at half-maximal effect.

SMILES | S16 viability | p53null 32C tox | p53null 39C tox | pS6 MEF inh | PMP22 txn | SKOV3 invasion
N[C@@]1(C(=O)O)CS(=O)(=O)[C@H]2[C@H](C(=O)O)[C@H]21 | / | / | / | / | / | -14.7%
Clc1cccc(-n2nnnc2NCc2ccccc2Oc2ccccn2)c1Cl | / | / | / | / | / | 0.7%
Cc1oc(-c2nc3ccccc3n2C)cc1C(=O)c1ccccc1 | / | 6.31µM* | 11.2µM* | / | / | /
Nc1cccc(-c2nc3ccccc3[nH]2)c1 | / | -18.5% | -21.1% | / | / | /
CCN1CCC(N(Cc2ccc3c(c2)OCO3)C(=O)Nc2cc(F)ccc2F)CC1 | 5.8% | -2.3% | -5.5% | 3.0% | -15.5% | 1.3%
COc1ccc(-c2cc(C(F)(F)F)nc(SCCC(=O)Nc3ccccc3F)n2)cc1 | -4.3% | -5.3% | -19.4% | 0.6% | -12.8% | 0.3%
CC1(C)[C@H]2CC[C@]3(C)[C@@H](C(=O)C=C4[C@@H]5C[C@@](C)(C(=O)O)CC[C@]5(C)CC[C@]43C)[C@@]2(C)CC[C@@H]1O | / | / | / | / | / | 17.7%
CC(=O)N1CCCc2cc(S(=O)(=O)N3CCCC(C(=O)N4CCN(c5ccccc5F)CC4)C3)ccc21 (stereo unspecified) | 10µM* | -2.1% | 11.7% | -15.0% | ? | 2.1%
CCc1ccc2oc(-c3cccc(NC(=O)c4cc5ccccc5o4)c3)nc2c1 | 1.4% | -6.0% | -10.5% | ? | 0.9% | i
COc1ccccc1Nc1c2c(nc3ccc(NC(=O)c4ccc(OC)c(OC)c4)cc13)CCCC2 | ? | ? | 22.4µM* | ? | ? | ?
COc1cccc(C(=O)NC(c2ccc(Cl)cc2)c2cc(Cl)c3cccnc3c2O)c1 (stereo unspecified) | 5.01µM* | ? | -5.3% | -2.5% | 4.59µM* | ?
COc1ccc(-c2nc3ccccc3o2)cc1NC(=O)C(C)Oc1ccc(Cl)cc1Cl (stereo unspecified) | 0.3% | 1.3%[9.22 µM] | -18.3% | -16.9% | 13.5µM* | -5.7%
Cc1ccc(C(C)C)c(OCC(=O)Nc2cc(-c3nc4ccccc4[nH]3)ccc2C)c1 | ? | ? | 7.94µM* | 13.1µM* | ? | -14.6%
Cc1ccc2[nH]cc(C(c3ccccc3)c3ccc(C)s3)c2c1 (stereo unspecified) | -26.6% | 11.2µM* | 15.8µM* | ? | ? | ?
Cc1cccc(C(=O)Nc2ccc3nc(SCCOc4ccccc4)sc3c2)c1 | 18.7% | -9.9% | -1.2% | 0.5% | ? | i
Cc1ccc(C2=CC(c3ccccc3F)n3c(nc4ccccc43)N2)cc1C (stereo unspecified) | ? | 12.6µM* | ? | -0.7% | ? | -5.5%
COc1ccc(S(=O)(=O)NCC(c2cccs2)S(=O)(=O)c2ccc(C)cc2)cc1F (stereo unspecified) | ? | 5.1% | 1.7% | -0.8% | ? | -6.6%
Cc1ccc(C)c(-c2nnc(NC(=O)c3ccc4c(c3)OCCO4)o2)c1 | ? | -11.7% | 7.94µM* | 0.1% | ? | i
Cn1cc(C(=O)O)c(=O)c2cc(S(=O)(=O)N3CCOCC3)ccc21 | 14.1µM* | -4.1% | 4.4% | -0.4% | ? | -5.6%
CC(C)(C)C(=O)Nc1ccc(-c2nc3ccccc3s2)cc1 | 0.2% | 0.501µM* | 0.631µM* | 3.0% | -4.1% | ?
COc1ccc(NC(=O)Cn2c(SCc3ccc(F)cc3)nc3cccnc32)cc1OC | -13.0% | ? | ? | -17.9% | -61.0% | -9.0%
Oc1ccc(Nc2nc(-c3ccc(Cl)cc3)nc3ccccc23)cc1 | ? | ? | 15.8µM* | ? | ? | -15.6%
CC1(C)S[C@H]2[C@H](NC(=O)[C@@H](N)c3ccc(O)cc3)C(=O)N2[C@@H]1C(=O)O | / | / | / | / | / | 3.5%

High-throughput results from PubChem.
